# Measurements: PubChem BioAssay AID1476 (National Center for Advancing Translational Sciences (NCATS), 2009)
# The campaign covered roughly 200,000 compounds. About 4,500 (2.2%) were called active. About 12% were inconclusive and are not listed. This is one part of a sample in which actives are shown more often than they occur. Unmarked numbers belong to inactive results. Calls follow the shape of the dose curve; as a rule, active = well fitted inhibition curve with a large enough effect; inconclusive = small, poorly fitted or top-dose-only effect, or effect the other way; inactive = flat fitted curve, though single readings scatter.
# Target: Cruzipain (Trypanosoma cruzi) (UniProt P25779)
# Sequence (P25779 123-467 limits assumed): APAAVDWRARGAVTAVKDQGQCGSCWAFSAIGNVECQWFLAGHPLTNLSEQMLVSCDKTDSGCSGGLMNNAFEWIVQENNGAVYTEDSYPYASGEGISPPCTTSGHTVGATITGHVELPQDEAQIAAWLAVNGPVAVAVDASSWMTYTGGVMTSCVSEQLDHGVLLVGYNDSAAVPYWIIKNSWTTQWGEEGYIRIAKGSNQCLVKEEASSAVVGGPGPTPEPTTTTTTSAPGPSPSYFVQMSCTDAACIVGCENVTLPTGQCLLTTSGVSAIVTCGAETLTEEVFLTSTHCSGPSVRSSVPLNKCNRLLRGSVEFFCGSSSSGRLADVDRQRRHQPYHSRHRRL
# Test: qHTS Assay for Promiscuous and Specific Inhibitors of Cruzain (without detergent); also: nearly all actives have a fitted effect of over 40% in size;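 as to max response, negative = inhibition: plate controls were enzyme without inhibitor for no effect and buffer without enzyme for full effect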
# Conditions: purified cruzain, Z-FR-AMC fluorescence, no detergent
# In short: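 Detergent-free condition (0.00005% Triton X-100) in acetate buffer pH 5.5 with DTT. 1.5 nM enzyme and compound were pre-mixed 15 min, then 2 uM Z-FR-AMC substrate added; reaction progress from fluorescence change between first and third reads (60 s).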
# Potency is read from the fitted curve at half-maximal effect.
SMILES,"max response, negative = inhibition",Potency
Nc1nc(N)c2[nH]c(CNc3ccc(C(=O)O)cc3)nc2n1,,3.98 µM (active)
Cc1ccc2c(c1)N(C(=O)CCC(=O)NCc1ccccc1F)CC(C)O2 (centres undefined),2.02%,
Cc1[nH]c2ccccc2c1/C=N\NC(=O)Cn1nnc(-c2ccccc2)n1,,7.94 µM (active)
CC(C)(C)C1CCC(=NNC(=O)c2ccc(Br)o2)CC1 (centres undefined),6.4%,
CCC(CC)C(=O)N1CC(=O)Nc2ccc(Br)cc2C1c1ccccc1 (centres undefined),-0.646%,
CN(CC(=O)Nc1ccccc1F)S(=O)(=O)c1ccc2c(c1)c(=O)n(C)c(=O)n2C,-13.2%,
CCN(CC)S(=O)(=O)c1ccc2c(c1)N(CC(=O)NCC(C)c1ccccc1)C(=O)CO2 (centres undefined),13.8%,
Cc1cccc(N=C2NN=C(c3c[nH]c4ccccc34)CS2)c1,,7.94 µM (active)
c1cncc(-c2nc(N3CCNCC3)c3ccccc3n2)c1,0.953%,
COc1ccc(C(=O)N2CCC(c3nc4ccccc4o3)CC2)cc1,14.3%,
CCOc1ccc(NC(=O)c2ncoc2-c2ccco2)cc1,-16.9%,
CC(C)NS(=O)(=O)c1ccc(OCC(=O)Nc2ccc3c(c2)OCCO3)cc1,5.06%,
COc1cccc(Cn2c(SCc3ccc(C(=O)N4CCCCC4)cc3)nc3ccncc32)c1,12.2%,
Cc1ccc(-c2nc3cccc(C)n3c2Nc2ccc3c(c2)OCCO3)cc1,-0.169%,
N#Cc1ccc(-c2cccs2)nc1SCc1ccc(Br)cc1,-6.69%,
O=C1C2N=NN(CC(=O)N3N=C(c4cccc5ccccc45)CC3c3ccccc3)C2C(=O)N1c1ccccc1 (centres undefined),,5.01 µM (active)
CCc1ccc(CN(Cc2ccco2)C(=O)COc2ccc(Cl)c(C)c2)cc1,-28.4%,
O=C(CCCCn1c(=O)c2ccccc2n(CC(=O)Nc2cccc(C(F)(F)F)c2)c1=O)NCc1ccc2c(c1)OCO2,16.7%,
Cc1ccc(CNC(=O)CCc2c(C)nc3nc(CNC(=O)OC(C)(C)C)nn3c2C)cc1,11.1%,
O=C(Cn1nnc(-c2ccccc2)n1)NCc1ccccc1,3.66%,
CC(=O)c1ccc(N2CCN(C3C(=O)c4ccccc4N3C(C)=O)CC2)cc1 (centres undefined),6.9%,
C/C(=N\NC(=O)CNC(=O)C(c1ccccc1)c1ccccc1)c1ccc(C)cc1,,12.6 µM (active)
O=C(c1ccco1)n1nc(-c2ccc(Cl)cc2)nc1NCc1ccccc1,14.9%,

SMILES,"max response, negative = inhibition",Potency
CCSc1nnc(NC(=O)c2ccc(C)cc2)s1,,0.631 µM (active)
O=C(NC1CC(=O)N(c2ccc(F)cc2)C1)c1cccs1 (centres undefined),8.85%,
COc1ccc(C(F)(F)F)cc1NC(=O)c1sc2nc(-c3cccs3)ccc2c1N,-12.3%,
CCc1ccc(-n2nnc(-c3nc(-c4ccccc4)no3)c2C)cc1,11.5%,
COc1cc2nc(NCC(C)c3ccccc3)n3nc(-c4ccccc4)nc3c2cc1OC (centres undefined),5.17%,
CCCCOc1ccc(C(=O)N2CC(=O)Nc3ccc(Br)cc3C2c2ccc(F)cc2)cc1 (centres undefined),,25.1 µM (active)
COc1ccc(CN2CCn3ncc(C(=O)Nc4ccc(Cl)cc4Cl)c3C2=O)cc1,,5.01 µM (active)
COc1ccc(CCNC(=O)CCCn2c(=O)c3ccccc3n(Cc3ccc(C)cc3)c2=O)cc1OC,-4.62%,
COc1cc(/C=N/O)ccc1OCc1ccc([N+](=O)[O-])cc1,0.78%,
O=C(CCS(=O)(=O)c1cc(Br)cc2c1N(C(=O)C1CC1)CC2)Nc1ccc(Br)cc1F,-5.03%,
COC(=O)c1c(-c2cccs2)csc1NC(=O)CSc1ncnc2sc(C)c(C)c12,,6.31 µM (active)
COc1cc(/C=N/NC(=O)c2ccccc2)ccc1OS(=O)(=O)c1ccccc1,-10.2%,
Cc1cnc(C(=O)OCC(=O)Nc2ccc(Cl)cc2Cl)cn1,-17.8%,
CC(NC(=O)C(=O)NN=C1CCC(C(C)(C)C)CC1)c1ccccc1 (centres undefined),14.7%,
COCCn1c(C)cc(C2=NNC(=Nc3ccc(F)cc3)SC2)c1C,-3.73%,
COc1ccccc1N1CCN(C(CNC(=O)C(=O)NCc2ccc(C)cc2)c2cccnc2)CC1 (centres undefined),1.39%,
Cc1cc(C(=O)N/N=C/c2ccc(O)c([N+](=O)[O-])c2)c(C)n1-c1ccc(F)cc1,,10 µM (active)
COc1cc(/C=N/NC(=O)Nc2ccccc2)ccc1OCCOc1ccccc1C,,25.1 µM (active)
Cc1cccc(CC(=O)N2CCN=C2SCc2ccc([N+](=O)[O-])cc2)c1,-7.03%,
CCCN1CCN(CCCNC(=O)c2cnn(-c3ccc(C)cc3)c2-n2cccc2)CC1,7.09%,
CCN(CC)S(=O)(=O)c1ccc2c(c1)nc(CN(C)C(=O)Nc1ccc(Cl)cc1)n2C,2.49%,
Cc1ccc(CN2CCCn3nc(C(=O)NCc4ccccc4Cl)cc3C2=O)cc1,12.6%,
Cc1ccccc1NC(=O)CCOc1ccccc1,-3.79%,

SMILES,"max response, negative = inhibition",Potency
Cc1cc(C)c(NC(=O)CSc2nc3nccnc3c(=O)n2CCc2c[nH]c3ccccc23)c(C)c1,9.02%,
C/C(=N\NC(=O)Cc1ccc(F)cc1)c1ccc(F)cc1,11.2%,
CCCNC(=O)c1ccc(Cn2c(SCC(N)=O)nc3ccccc3c2=O)cc1,-1.8%,
Cc1c(Cl)cccc1-c1ccc(CNCCCSc2nnnn2C)o1,-7.09%,
CC(=O)N1c2ccccc2CC1C(=O)N1CCN(c2ccc(F)cc2)CC1 (centres undefined),13.9%,
Cc1ccccc1OCc1nc2c3cnn(-c4ccccc4F)c3ncn2n1,-7.52%,
CCSc1nnc(NC(=O)c2cc(=O)c3cc(C)c(C)cc3o2)s1,-5.87%,
C/C(=N\NC(=O)c1nc(C)cc(C)n1)c1ccccc1,4.34%,
CCCN(CCC)C(=O)C1CCCN(c2ncnc3c2nc2n3CCCCC2)C1 (centres undefined),9.35%,
Cc1cc([N+](=O)[O-])ccc1NCc1cccc([N+](=O)[O-])c1,2.12%,
COc1cc(OC)c(NC(=O)Cc2ccc(-n3c(C)nc4cccnc43)cc2)cc1Cl,4.77%,
Cc1ccc(OCCSc2nc(C)c(Cc3ccccc3)c(=O)[nH]2)cc1,-1.11%,
O=S(=O)(O)c1ccc(O)c2ncccc12.O=S(=O)(O)c1ccc(O)c2ncccc12.[Zn],,3.16 µM (active)
CCCc1ccc(OCc2ccc(C(=O)N/N=C/c3cccc([N+](=O)[O-])c3)o2)c(OC)c1,,6.31 µM (active)
COc1ccc2c(c1)c(N1CCCC1=O)c(C(=O)Nc1ccccc1C(F)(F)F)n2C,-10%,
CCOC(=O)c1[nH]c(C)c(CCC(=O)N2CCN(c3ccccc3)CC2)c1C,6.86%,
O=C(OCc1nc2ccccc2[nH]1)C1CCCCC1,6.92%,
COc1ccc(CC(=O)Nc2nnc3n2CCS3)cc1OC,3.34%,
Cc1nc2ccccn2c(=O)c1NC(=O)c1c(F)cccc1F,-1.01%,
CCCCCC(=O)Nc1ccc(C(=O)N/N=C/c2ccc([N+](=O)[O-])cc2)cc1,-23.1%,
Cc1ccc(CN(C(=O)c2ccccc2[N+](=O)[O-])c2ccccn2)cc1,-9.11%,
Cc1ccc(-c2noc(-c3nnn(-c4cccc(C(F)(F)F)c4)c3N)n2)cc1,1.55%,
CCN(CC(=O)Nc1ccc2c(c1)OCCO2)Cc1cc(=O)oc2cc(C)c(C)cc12,-1.71%,

SMILES,"max response, negative = inhibition",Potency
CC(C)(C)C1CCC(=NNC(=O)c2cc(-c3ccccc3)n[nH]2)CC1 (centres undefined),,12.6 µM (active)
COc1c(Cl)cc(C(=O)N(Cc2ccccc2F)C2CCS(=O)(=O)C2)cc1Cl (centres undefined),6.06%,
Cc1cc(C(=O)Nc2ccccc2N2CCOCC2)c2ccccc2n1,4.56%,
Cc1ccc(-c2csc(-c3c[nH]c4ccccc34)n2)cc1,1.08%,
Cc1ccc(CNC(=O)CSC2=Nc3ccccc3C3=NC(C)C(=O)N23)cc1 (centres undefined),-15.8%,
O=C(COc1ccc2c(C(F)(F)F)cc(=O)oc2c1)Nc1ccc2c(c1)OCCO2,,7.94 µM (active)
Cc1[nH]c2ccccc2c1/C=N/NC(=O)CNC(=O)c1ccc2c(c1)OCO2,-1.52%,
Cc1sc2ncnc(Sc3nc4ccccc4s3)c2c1C,-16.3%,
CCOCc1nnc(NC(=O)CSc2ccc(C)cc2)s1,1.04%,
Cc1nc(SCC(=O)Nc2cc(C)on2)c2c(C)c(C)sc2n1,-4.16%,
COc1ccc(CC(=O)Nc2ccc(-c3nc4ccccc4s3)c(C)c2)cc1,7.02%,
COc1ccc(/C=C(/CC(=O)Nc2ccc(C)cc2)c2nc3ccccc3s2)cc1,,31.6 µM (active)
Cc1ccc(CNC(=O)Cn2c(=O)ccc3cc(S(=O)(=O)N4CCCC4)ccc32)cc1,-9.4%,
O=C(O)COc1c(Cl)cc(Cl)c2cccnc12,-2.23%,
COc1cccc(/C=C(/CC(=O)Nc2ccc(N3CCOCC3)cc2)c2nc3ccccc3s2)c1,-7.21%,
COc1ccc(CC(=O)N2CC(=O)Nc3ccc(Br)cc3C2c2ccc(F)cc2)cc1OC (centres undefined),18.8%,
COc1ccc(CNC(=O)c2cc3c(=O)[nH]c4ccc(C)cc4c3s2)c(OC)c1,8.63%,
CCSc1nnc(NC(=O)Cc2ccccc2OC)s1,0.739%,
CC1CCCN(c2csc3ccc(F)cc3c2=O)C1 (centres undefined),1.1%,
O=c1[nH]c2cc(Br)ccc2n2cccc12,11.1%,
